# Hit rate of the full screen: of about 310,000 compounds, about 14,000 (4.5%) showed an effect of 50% or more. Effects have a minus sign here. This excerpt belongs to a sample that is enriched for strong results.
# Target: human ether-à-go-go-related gene (hERG) potassium channel (human, UniProt Q12809)
# Test: primary screen, population patch clamp on CHO cells stably expressing hERG; higher = less effect of the substance
# 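Also: peak tail current of the secondary pulse compared with the same well before compound.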
# human ether-à-go-go-related gene (hERG) potassium channel, sequence (Q12809 whole entry, looked up): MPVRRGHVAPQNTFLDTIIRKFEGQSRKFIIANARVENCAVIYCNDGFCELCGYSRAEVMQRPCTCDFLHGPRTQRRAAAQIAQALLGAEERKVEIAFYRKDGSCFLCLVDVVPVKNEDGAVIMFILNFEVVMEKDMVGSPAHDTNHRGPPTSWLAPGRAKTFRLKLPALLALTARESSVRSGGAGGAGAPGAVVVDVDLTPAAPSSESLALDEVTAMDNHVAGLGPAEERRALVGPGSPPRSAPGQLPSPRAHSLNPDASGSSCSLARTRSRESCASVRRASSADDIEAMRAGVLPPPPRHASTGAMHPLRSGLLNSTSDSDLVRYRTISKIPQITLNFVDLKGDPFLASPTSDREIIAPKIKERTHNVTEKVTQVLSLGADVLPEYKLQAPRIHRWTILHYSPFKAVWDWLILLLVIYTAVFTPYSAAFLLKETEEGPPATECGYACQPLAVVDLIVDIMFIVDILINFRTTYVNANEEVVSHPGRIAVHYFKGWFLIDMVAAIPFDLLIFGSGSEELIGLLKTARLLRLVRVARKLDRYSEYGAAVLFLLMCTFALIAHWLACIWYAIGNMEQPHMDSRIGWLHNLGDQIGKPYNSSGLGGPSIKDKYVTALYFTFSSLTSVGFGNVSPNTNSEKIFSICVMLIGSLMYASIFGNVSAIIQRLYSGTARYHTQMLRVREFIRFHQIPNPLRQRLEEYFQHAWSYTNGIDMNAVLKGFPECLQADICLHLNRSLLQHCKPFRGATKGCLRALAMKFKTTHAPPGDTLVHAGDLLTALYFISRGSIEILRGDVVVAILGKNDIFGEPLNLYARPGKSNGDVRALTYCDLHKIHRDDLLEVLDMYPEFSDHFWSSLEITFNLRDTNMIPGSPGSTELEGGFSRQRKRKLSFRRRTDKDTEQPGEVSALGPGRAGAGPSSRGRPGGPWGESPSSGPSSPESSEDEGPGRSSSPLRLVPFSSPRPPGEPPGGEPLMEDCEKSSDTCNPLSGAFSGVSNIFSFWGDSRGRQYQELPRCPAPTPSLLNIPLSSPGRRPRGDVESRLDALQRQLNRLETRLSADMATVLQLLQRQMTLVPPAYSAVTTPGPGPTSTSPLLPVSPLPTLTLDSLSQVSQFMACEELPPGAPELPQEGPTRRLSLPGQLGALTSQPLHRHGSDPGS
row,Structure (SMILES),"hERG current change (%, negative = inhibition) at 10uM"
1,CC(C)CC1(C)N=C(c2ccccc2)C(=S)N1 (centres unmarked),8.32%
2,O=c1c2cc(F)ccc2[nH]c(=S)n1CCCN1CCOCC1,-3.61%
3,CNC1=C([N+](=O)[O-])CC([N+](=O)[O-])=C(N2CCNCC2)N1C,8.57%
4,O=C(C1=C[C@@H](c2ccc(Br)cc2)C[C@@H](OCCCCO)O1)N1CCN(Cc2ccc3c(c2)OCO3)CC1,-55.3%
5,Cc1cc(NCCCn2ccnc2)n2ncc(-c3ccccc3)c2n1,-67.6%
6,O=C(NS(=O)(=O)Nc1ccccn1)c1c[nH]c2ccccc12,15.4%
7,CCOC(=O)C1=NN(C(=O)c2cccc(Br)c2)C(O)(C(C)(C)C)C1 (centres unmarked),-57.6%
8,CCCc1cc(=O)oc2cc(C)cc(OCC(=O)NCC(O)c3ccccc3)c12 (centres unmarked),13.5%
9,O=C(c1ccccc1)N1CCN(C(=O)c2ccccc2)CC1,1.49%
10,CCOC(=O)Cc1csc(NC(=O)NC2(C(F)(F)F)Oc3ccccc3O2)n1,5.19%
11,CC1CCCN(C(=O)CSc2nnc(-c3ccncc3)n2C)C1 (centres unmarked),45.9%
12,COc1ccc(NC(=S)NC(=O)C2CCC2)cc1,7.29%
13,CCCCCn1c(CCNC(=O)CCC)nc2ccccc21,-57.2%
14,CCN(c1ccccc1)S(=O)(=O)c1ccc(C(=O)NCC2(N(C)C)CCCCC2)cc1,-57.8%
15,Cc1cc(Cl)c(OCCCN(C)C)c(Br)c1.O=C(O)C(=O)O,-40.4%
16,COCCNC(=O)c1ccc(CSCc2cccc(Cl)c2)o1,-7.69%
17,CCOC(=O)C1CCN(C(=O)c2ccc3c(c2)S(=O)(=O)c2ccccc2C3=O)CC1,-76.6%
18,CCOC(=O)c1ccc(Nc2cc(C)nc3ncnn23)cc1,-15.1%
19,COC(=O)c1ccc(CNC(=O)COC(=O)C2CC3C=CC2C3)cc1 (centres unmarked),11.2%
20,N#Cc1ccc(CSc2ccc(S(=O)(=O)N3CCCC3)cn2)cc1,-67.2%
21,CC1(C)CC(=O)C2=C(C1)N(CC1CCCO1)C(=O)C2(NC(=O)c1cccnc1)C(F)(F)F (centres unmarked),9.64%
22,FC(F)Oc1ccc(NC(=S)NCc2ccccc2)cc1,-36.9%
23,c1cncc(N=c2scc(-c3cccc4ccccc34)n2CCCn2ccnc2)c1,-56.5%
24,Cc1nc(NC2CCCCC2)c2nnn(Cc3ccccc3Cl)c2n1,8.09%
25,COc1cc(CNCC(C)C)c(Br)cc1OCC(=O)NCc1ccccc1,-10.7%
26,CCOc1ccccc1NC(=O)[C@@H](NC(=O)c1ccccc1F)C(C)C,-6.35%
27,Cc1cc(NC(=S)N(CCN2CCOCC2)Cc2ccccc2F)ccc1Cl,24.1%

row,Structure (SMILES),"hERG current change (%, negative = inhibition) at 10uM"
1,O=C(CCC(=O)N1CCN(S(=O)(=O)c2ccccc2)CC1)NC1CCCc2ccccc21 (centres unmarked),-13.5%
2,Cc1ccc(OCC(=O)N2CCN(C(=O)c3cccs3)CC2)cc1,-34.8%
3,Cc1cc(C)n(CC(=O)N2CCCC(N3CCN(c4ccccc4C)CC3)C2)n1 (centres unmarked),-14%
4,O=C(NCC1CCCCC1)C1(CC2CC(c3cccc(Br)c3)=NO2)CCNCC1 (centres unmarked),-24.1%
5,c1nc(Nc2ccc(N3CCOCC3)cc2)c2ccsc2n1,-7.59%
6,COc1ccc(C(=O)C2CCCN(C(=O)Cn3cncn3)C2)cc1OC (centres unmarked),21.6%
7,N#CCc1cc2ccc3cccc4ccc(c1)c2c34,16.2%
8,CC1(C)CC(NC(=O)COc2cc3oc(=O)c4c(c3cc2Cl)CCC4)CC(C)(C)N1,11.2%
9,Oc1ccc(C(=S)N2CCN(Cc3ccccc3)CC2)cc1,-5.46%
10,Cc1cc2oc(=O)cc(C)c2c(=O)o1,-65.8%
11,CC(=O)c1ccc(Nc2cc(C)nc3c(C)cc(C)cc23)cc1,-45.7%
12,Cc1cc(C)cc(OCC(=O)NCC2CCCO2)c1 (centres unmarked),-11.8%
13,CCCC(=O)n1nc(-c2cccnc2)nc1N,-27.1%
14,Cc1ccc(S(=O)(=O)NCCC(=O)Nc2cc(F)ccc2C)cc1C,2.51%
15,CN1CCC(CO)(Cc2ccccc2)CC1,16.2%
16,CN(C)c1cc(C(F)(F)F)nc(-c2ccccn2)n1,-0.728%
17,Cc1ccccc1-c1nnc(CN2CCN(C(=O)c3ccco3)CC2)o1,-14.2%
18,COCCCNC(=O)C1CCN(C(=O)c2oc3cc4sc(N(C)C)nc4cc3c2C)CC1,7.03%
19,Cc1cc(C)nc(SCc2nc3ncccn3c2Br)n1,-2.09%
20,CS(=O)(=O)N1CCN(C2CCN(Cc3ccccc3)CC2)CC1,-1.48%
21,COCCn1c(SCC(=O)Nc2ccccc2OC)nc2ccccc2c1=O,-40.1%
22,CC(C)CN(CCCNC(=O)CN1N=C(c2ccc(Cl)cc2)CCC1=O)CC(C)C,-21.8%
23,COc1ccccc1Oc1coc2cc(OC(=O)N3CCOCC3)ccc2c1=O,-56.4%
24,COc1ccc(CCNC(=O)CSc2nnc(-c3ccccc3)c3ccccc23)cc1OC,-20%
25,O=C(c1ccc(CS(=O)c2ccccc2Cl)o1)N1CCCCCC1 (centres unmarked),14.5%
26,O=C(/C=C/c1cccc([N+](=O)[O-])c1)N1CCN(S(=O)(=O)c2cccs2)CC1,-62.2%
27,Nc1nc(Sc2c([N+](=O)[O-])cc(C(F)(F)F)cc2[N+](=O)[O-])n[nH]1,3.04%

row,Structure (SMILES),"hERG current change (%, negative = inhibition) at 10uM"
1,Nc1ccc(C(=O)OCC(=O)NC2CCS(=O)(=O)C2)cc1[N+](=O)[O-] (centres unmarked),-3.78%
2,O=C(c1ccc(N2CCN(C(=O)c3ccc(F)c(F)c3)CC2)cc1)c1cccc(F)c1,-16.7%
3,CS(=O)(=O)Nc1ccc(N2CCN(c3ccc(C(F)(F)F)cn3)CC2)nc1,-4.03%
4,O=C(OCC(=O)N1CCN(C(=O)c2ccco2)CC1)c1ccccc1C(=O)c1ccccc1,-34%
5,O=C(Cn1nc(-c2ccc(N3CCOCC3)c([N+](=O)[O-])c2)c2ccccc2c1=O)N1CCCCC1,-68.2%
6,CO/N=C(\C(=O)N[C@@H]1C(=O)N2C(C(=O)[O-])=C(COC(N)=O)CS[C@H]12)c1ccco1.[Na+],18.9%
7,COc1ccccc1N1CCN(C/C=C/c2ccc(N(C)C)cc2)CC1,-53.9%
8,CCOC(=O)C1(CC2CC2)CCN(Cc2cnc(-c3ccccc3C)nc2)CC1,-10.4%
9,CC(C)Cc1nnc(NC(=O)CCC(=O)N2CCC3(CC2)OCCO3)s1,12.3%
10,O=c1cc(-c2ccc(O)cc2)oc2cc(O)cc(O)c12,-2.23%
11,Cc1cc([N+](=O)[O-])ccc1NC(=O)C(C)N1CCN(c2ccccn2)CC1 (centres unmarked),-71.4%
12,CC(=O)Nc1ccc(S(=O)(=O)N(C)CC(=O)Nc2cccc(S(=O)(=O)N3CCCC3)c2)cc1,-8.1%
13,Cc1ccc(C)c(C(=O)COC(=O)Cn2[nH]c(=O)c3ccccc3c2=O)c1,5.51%
14,COc1ccc(NC(=O)C2CCCN(c3c4c(nc5ncnn35)CCC4)C2)cc1OC (centres unmarked),-11.7%
15,O=C(COC(=O)c1ccccc1NCCO)Nc1cc(C(F)(F)F)ccc1N1CCOCC1,-60.2%
16,COc1cccc(CCNC(=O)c2ccc(OC)c(OC3CCN(C(C)C)CC3)c2)c1,-57.4%
17,CN(C)CCCN(C(=O)c1ccc(S(=O)(=O)N2CCc3ccccc32)cc1)c1nc2ccc(Cl)cc2s1.Cl,10.5%
18,CCOC(=O)C1(CCc2ccccc2)CCN(C(=O)CN2C(=O)CSC2=O)CC1,-23.3%
19,COC(=O)CNC(=O)c1cc(-c2ccncc2)nc2c(C)c(Cl)ccc12,-27.9%
20,CC1CCCCC12NC(=O)N(CC(=O)NCCc1ccc(F)cc1)C2=O (centres unmarked),-19.7%
21,O=C(c1ccccc1C(=O)N1CCN(c2ccccc2)CC1)N1CCN(c2ccccc2)CC1,-29.7%
22,COc1cc2sc3ccc(C#Cc4ccccn4)cc3c(=O)c2cc1OC,14.9%
23,COC(C(=O)N/N=C(\C)CC(=O)Nc1ccc(N(C)C)cc1)c1ccccc1 (centres unmarked),15.3%
24,Cc1ccc2nc3c(cc(C(=O)NCCc4ccccc4)c(=N)n3CCN3CCOCC3)c(=O)n2c1,-76.7%
25,C=CCSc1nc2ccccc2n2cnnc12,-18.5%
26,N#CCCN(C(=O)COC(=O)c1ccc2c(c1)NC(=O)CS2)c1ccc2c(c1)OCCO2,-22.8%

# Reference: paper PMC4336329 (PLoS ONE, 2015)
